Experimental data from the supplement of paper PMC6279402.
± gives the standard deviation of the averaged measurements.

System: A549
Experiment: relative viability (normalised to negative control = 1, bortezomib = 0) (fraction); higher = less cytotoxic
Settings: inflammatory serum-free RHB-A with cytokines + LPS, 5 d + 24 h CellTiter-Blue
Method: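 A549 KRAS-mutant NSCLC cells, pre-treated 5 µM GSK126 or vehicle (DMSO), were seeded at 250 cells/well in 384-well plates in serum-free RHB-A medium with inflammatory cytokines/LPS and treated with Selleck kinase inhibitor and NCI oncology compounds at 30 or 300 nM in triplicate, refreshed at 48 h. Viability was read by CellTiter-Blue after 5 d plus 24 h and normalised per plate with cellHTS2 (mean of bortezomib positive control = 0, mean of negative control = 1).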

[1] = compound 30 nM, GSK126 pretreatment: 5 uM GSK126
[2] = compound 30 nM, GSK126 pretreatment: none (vehicle)
[3] = compound 300 nM, GSK126 pretreatment: 5 uM GSK126
[4] = compound 300 nM, GSK126 pretreatment: none (vehicle)

SMILES	relative viability [1]	relative viability [2]	relative viability [3]	relative viability [4]
COc1cc2ncnc(Nc3cccc(Br)c3)c2cc1OC	0.996 ± 0.044	0.976 ± 0.048	0.537 ± 0.17	0.701 ± 0.086
CC[C@@H]1C(=O)N(C)c2cnc(Nc3ccc(C(=O)NC4CCC(N5CCN(CC6CC6)CC5)CC4)cc3OC)nc2N1C(C)C (stereo not given in full) [BI6727 (Volasertib)]	0.404 ± 0.1	0.38 ± 0.095	0.227 ± 0.042	0.249 ± 0.097
Cc1[nH]c(/C=C2\C(=O)Nc3ccccc32)c(C)c1CCC(=O)O	0.78 ± 0.0017	0.775 ± 0.032	0.786 ± 0.08	0.772 ± 0.029
CN(Cc1cnc2nc(N)nc(N)c2n1)c1ccc(C(=O)N[C@@H](CCC(=O)O)C(=O)O)cc1 [Methotrexate hydrate; Methotrexate]	0.813 ± 0.055	0.84 ± 0.052	0.797 ± 0.17	0.947 ± 0.086
O=C1NC(=O)/C(=C/c2ccc3nccc(-c4ccncc4)c3c2)S1	0.83 ± 0.1	0.85 ± 0.088	0.747 ± 0.067	0.72 ± 0.029
CN(C)C/C=C/C(=O)Nc1cc2c(Nc3ccc(F)c(Cl)c3)ncnc2cc1O[C@H]1CCOC1 [BIBW2992; BIBW2992(Tovok)]	0.389 ± 0.018	0.374 ± 0.028	0.281 ± 0.036	0.328 ± 0.052
C[C@@H]1CCN(C(=O)CC#N)C[C@@H]1N(C)c1ncnc2[nH]ccc12	1.05 ± 0.18	0.99 ± 0.17	1.31 ± 0.067	1.28 ± 0.1
O=c1ncn2nc(Sc3ccc(F)cc3F)ccc2c1-c1c(Cl)cccc1Cl	0.831 ± 0.12	0.867 ± 0.11	1.12 ± 0.12	1.03 ± 0.16
CCCCC(=O)OCC(=O)[C@]1(O)Cc2c(O)c3c(c(O)c2[C@@H](O[C@H]2C[C@H](NC(=O)C(F)(F)F)[C@H](O)[C@H](C)O2)C1)C(=O)c1c(OC)cccc1C3=O [Valrubicin]	0.989 ± 0.055	1.01 ± 0.042	0.899 ± 0.027	0.879 ± 0.041
CC(C)Cn1cnc2c(N)nc3ccccc3c21 [Imiquimod]	0.8017 ± 0.004	0.794 ± 0.058	0.863 ± 0.059	0.911 ± 0.019
